# Source: PubChem BioAssay (NCATS)
# Records with an inconclusive call do not appear. Entries that show only a call come without a potency. The source made the active and inactive calls. Calls come from the whole dose curve; as a rule, active = well fitted curve in the direction sought with a large enough effect; inconclusive = small, poorly fitted or top-dose-only effect, or another doubt; inactive = no such curve, though single readings can be large; an effect the other way counts as inactive or inconclusive.
# Tests used:
# [1] = qHTS assay to identify small molecule inhibitors of chordoma cells - UCH-2 (AID 1259356)
# [2] = P-glycoprotein substrates identified in KB-8-5-11 adenocarcinoma cell line, qHTS therapeutic library screen (AID 1346987); note: nearly all actives have a fitted effect of over 65% in size; note: potency is the fitted concentration of half-maximal effect
# Outline: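 Compounds are pinned in dose-response onto KB-8-5-11 cells (500 cells/well, colchicine-free medium) and left 72 h at 37 degree C. CellTiter-Glo luminescence then yields AC50 values.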
# [3] = P-glycoprotein substrates identified in KB-3-1 adenocarcinoma cell line, qHTS therapeutic library screen (AID 1346986); settings: KB-3-1 parental cells viability, CellTiter-Glo, 72 h; at 44.5 µM (top of the series); note: nearly all actives have a fitted effect of over 60% in size
# Outline: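 72 h cell-killing screen, 500 cells/well, CellTiter-Glo luminescence. Paired lines KB-3-1/KB-8-5-11; P-gp dependence checked by tariquidar co-treatment and HEK-293 MDR-19 versus empty-vector cells.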
SMILES,Potency [1],Potency [2],outcome [3]
CC(C)N=C(N)/N=C(\N)Nc1ccc(Cl)cc1,inactive,inactive,–
Cc1c(N(C)CS(=O)(=O)O)c(=O)n(-c2ccccc2)n1C,inactive,inactive,–
CC1(C)O[C@@H]2C[C@H]3[C@@H]4C[C@H](F)C5=CC(=O)C=C[C@]5(C)[C@H]4[C@@H](O)C[C@]3(C)[C@]2(C(=O)CO)O1,inactive,inactive,–
CC(C)(C)CC(C)(C)c1ccc(OCCOCC[N+](C)(C)Cc2ccccc2)cc1,inactive,inactive,–
CCCCCCCCCCCCCCCC[N+](C)(C)CCN(Cc1ccc(OC)cc1)c1ncccn1,inactive,inactive,–
CN(C)C(=S)SC(=S)N(C)C,inactive,inactive,–
CC[N+](CC)(CCNC(=O)C(=O)NCC[N+](CC)(CC)Cc1ccccc1Cl)Cc1ccccc1Cl,inactive,inactive,–
C[C@]12CCC(=O)C=C1[C@@H]1C[C@@H]1[C@H]1[C@@H]3[C@@H]4C[C@@H]4[C@@]4(CCC(=O)O4)[C@@]3(C)CC[C@@H]12,inactive,4.11 µM (active),–
Cc1ccc(C(=O)C(C)CN2CCCCC2)cc1 (stereo not given),inactive,inactive,–
C[C@H]1C[C@H]2[C@@H]3CCC4=CC(=O)C=C[C@]4(C)[C@@]3(Cl)[C@@H](O)C[C@]2(C)[C@@]1(O)C(=O)CO,inactive,inactive,–
OC[C@H]1O[C@H](O[C@]2(CCl)O[C@H](CCl)[C@@H](O)[C@@H]2O)[C@H](O)[C@@H](O)[C@H]1Cl,–,inactive,inactive
CC(C)(C(=O)c1cccnc1)c1cccnc1,inactive,inactive,–
Cc1ccccc1C(=O)Nc1ccc(C(=O)N2CCCC(N(C)C)c3ccccc32)cc1 (stereo not given),–,5.8 µM (active),–
Cc1nc2n(c(=O)c1CCN1CCC(c3noc4cc(F)ccc34)CC1)CCC[C@H]2O,–,inactive,–
CCCN1CCCC[C@H]1C(=O)Nc1c(C)cccc1C,inactive,inactive,–
CC(C)COC(=O)c1ccc(N)cc1,inactive,inactive,–
COCc1c(C(C)C)nc(C(C)C)c(/C=C/[C@@H](O)C[C@@H](O)CC(=O)O)c1-c1ccc(F)cc1,inactive,0.731 µM (active),–
CNCC[C@@H](Oc1ccccc1C)c1ccccc1,inactive,inactive,–
CN(C)CC/C=C1/c2ccccc2COc2ccc(CC(=O)O)cc21,–,inactive,–
COc1ccc(CN2CCN(C(c3ccc(F)cc3)c3ccc(F)cc3)CC2)c(OC)c1OC,inactive,23.1 µM (active),–
CCC(C(=O)OCCN(CC)CC)c1ccccc1 (stereo not given),–,inactive,–
CC(C)n1nc(-c2cc3cc(O)ccc3[nH]2)c2c(N)ncnc21,–,0.366 µM (active),–
CC(C)(C)NC(=O)[C@@H]1CN(Cc2cccnc2)CCN1C[C@@H](O)C[C@@H](Cc1ccccc1)C(=O)N[C@H]1c2ccccc2C[C@H]1O,–,inactive,–
